Reference: PubChem BioAssay AID493200 (National Center for Advancing Translational Sciences (NCATS), 2011)
Results filed as inconclusive are left out. Calls of active or inactive are those of the source. Calls follow the shape of the dose curve; as a rule, active = well fitted activation curve with a large enough effect; inconclusive = small, poorly fitted or top-dose-only effect; inactive = no such curve, though single readings can be large or run the other way.

Assay: qHTS Assay for Rab9 Promoter Activators: Initial hit validation from the primary screen
Settings: Huh7 Rab9 promoter luciferase reporter, 24 h; series mostly up to 46.1 µM
Description: NIH Chemical Genomics Center [NCGC] NIH Molecular Libraries Probe Production centers Network [MLPCN] MLPCN Grant: MH089537-01 Assay Submitter (PI): Yiannis A. Ioannou NCGC Assay Overview: Niemann Pick Type C (NPC) is a rare neurodegenerative lipidosis that is characterized by lipid storage in the endosomal/lysosomal system. Treatment modalities for this devastating disease are currently non-existent due to the severe obstacles associated with accessing the central nervous system with proteins or genes (Ioannou, 2000). We have developed a new paradigm, termed "Orphan Receptor Bypass Therapy" (ORByT), to address these disorders. This paradigm posits the existence of endogenous "suppressor" proteins whose expression can dramatically improve LSD pathogenesis. The goal is the identification/discovery of small chemical compounds that can modulate the expression of these proteins and provide a new treatment modality for these devastating disorders. One such protein whose overexpression reverses aspects of the NPC phenotype is Rab9. We have developed and optimized a cell based luciferase reporter assay in 1536 well format for the identification of up-regulators of the Rab9 promoter. This assay presents data on the validation of hits from the primary screen.
The Rab9 promoter is cloned in front of the luciferase reporter gene, therefore […] promoter activation results in luciferase expression. Frozen stock of the Rab9 promoter transfected Huh7 cells were obtained from the laboratory of Dr. Yiannis Ioannou (The Mount Sinai School of Medicine, New York, NY). Cells were propagated and maintained at NCGC in medium containing RPMI-1640 supplemented with 10% FBS, 2mM L-glutamine, and 50ug/ml penicillin/streptomycin. Cells were harvested in and plated for assays in OP-MEM I reduced-serum medium supplemented with 10% FBS. The Amplite luciferase reporter gene assay kit was purchased from ABD Bioquest and prepared/stored according to manufacturers recommendations. qHTS Assay Setup: 1.Dispensed 5ul of Huh7 cells stably expressing Rab9-luciferase at a density of 1500 cells per well 1536-well plates. 2.Incubate cells at 37C, 5% CO2, and 95% humidity for 2 hours. 3.Transferred 23nl per well of compound in DMSO solution. 4.Incubated at 37C, 5% CO2, and 95% humidity for 24 hours. 5.Dispensed 3ul per well of Amplite reagent(ABD Bioquest) per well. 6.Incubate at ambient for 10 minutes. 7.Read using the luminescence protocol on the ViewLux plate reader (Perkin Elmer).

| SMILES | outcome |
| --- | --- |
| COc1ccc(C(CC(=O)N2CCC3(CC2)OCCO3)NS(=O)(=O)c2ccc(F)cc2)cc1 (stereo unspecified) | inactive |
| Cc1cccn2c(NCC3CCCO3)c(C(C)C)nc12 (stereo unspecified) | inactive |
| O=C1c2ccccc2C(=O)N1Cc1nc2ccccc2c(=O)n1-c1cccnc1 | inactive |
| CN1CCc2cc3c(c4c2C1Cc1ccccc1-4)OCO3 (stereo unspecified) | inactive |
| CCC(=NCc1cccnc1)c1c(O)n(-c2ccccc2)c(=O)[nH]c1=O | inactive |
| COc1cccc(CCNCc2ccc(SC)cc2)c1 | inactive |
